Source: PubChem BioAssay AID1259422 (The Scripps Research Institute Molecular Screening Center, 2018)
Values joined by “and” are separate entries in the source; they are usually repeats but may differ in a detail not shown here. Equal values may be shown once. The whole screen tested about 640,000 compounds, of which about 9,300 (1.5%) were called active. The entries come from a sample that favours actives as a whole. A number with no mark means an inactive call. Cut-off read from the data, not from the text of the source: active = inhibition above about 32%; inactive = the rest.

Assay: TEAD-YAP interaction inhibition, primary screen, TEAD-YAP interaction inhibitor project, luminescence, HEK-TIYL cells (AID 1259422);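 note: 0% = median of test compound wells and 100% = reference inhibitor wells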
Settings: TEAD-Gal4/YAP UAS-luciferase luminescence, at 9.12 µM, active compounds read high

Row | SMILES | inhibition
1 | O=C(N/N=C/c1cccc2ccccc12)C(=O)N/N=C/c1cccc2ccccc12 | 0.24%
2 | CCN1CCCC1CNC(=O)CSCc1nc(-c2ccccc2F)oc1C (centres undefined) | -9.37%
3 | COc1cc2cc(C)c3nnc(SCC(=O)NC(C)(C)C)n3c2cc1OC | -7.33%
4 | Cc1ccc(N=C2NC(=O)/C(=C\c3ccc(-c4ccccc4[N+](=O)[O-])o3)S2)c(C)c1 | -2.23%
5 | CN(C(=O)n1nnc2ccccc21)c1ccccc1 | 44.2% (active)
6 | COc1ccc(/C=C(/NC(=O)c2ccco2)C(=O)Nc2cccc(O)c2)cc1 | 0.64%
7 | COc1ccc(OCCSc2nnc3nc(C)cc(C)n23)cc1 | 0.54%
8 | CCn1nc(C)c(CN2CCOc3ccc(C(O)c4cccnc4)cc3C2)c1C (centres undefined) | 36.6% (active)
9 | COc1cccc(/C=N/Nc2nc(=O)[nH]nc2C)c1OC | -7.82%
10 | CCc1ccccc1N(CC(=O)Nc1cccc(F)c1)S(C)(=O)=O | -13.9%
11 | CN(C)CCNc1nc2c(c(=O)n(C)c(=O)n2C)n1Cc1ccc(F)cc1 | 10.5%
12 | O=C(N/N=C/c1ccccc1Cl)C(=O)N/N=C/c1ccccc1Cl | 9.07%
13 | COc1cc(OC)cc(C(=O)Nc2cc(C(=O)Nc3ccc(OC)c(OC)c3)ccc2N2CC3CC(C2)c2cccc(=O)n2C3)c1 (centres undefined) | -0.12%
14 | OCc1cccc(-c2cnn3c(NCc4cccs4)ccnc23)c1 | 102% (active)
15 | CNC(=O)C(=O)Nc1cc(OC)ccc1OC | 10.2%
16 | Ic1ccc2ncnc(NCC3CCCO3)c2c1 (centres undefined) | 25.4%
17 | COC(=O)c1c(OCCN2CCCC2=O)cc(=O)n2c1CCN(CC(C)C)CC2 | -5.77%
18 | COc1ccc2nc3oc(C(=O)NC4CC4)cc3cc2c1 | -62.4%
19 | COc1ccc(C(c2sc3ncnn3c2O)N2CC(C)OC(C)C2)cc1 (centres undefined) | 10.7%
20 | CCN(CC)C(=O)C1CCCN(c2ncnc3c2cnn3-c2ccccc2)C1 (centres undefined) | 34.1% (active)
21 | CN(CC(=O)Nc1ccccc1F)CC(=O)Nc1ccccc1Br | -1.95%
22 | O=C(CN1C(=O)c2ccccc2C1=O)Nc1ccc(O)cc1 | -11.7%
23 | COc1cccc(/C=N/Nc2ncc(C(F)(F)F)cc2Cl)c1O | 49.5% (active)
24 | Cn1c(Nc2nc(NCCN3CCOCC3)c3ncn(-c4ccccc4)c3n2)nc2ccccc21 | 25.9%

Row | SMILES | inhibition
25 | COC(=O)C1=CN(Cc2ccc(F)cc2)C=C(C(=O)OC)C1c1ccc(C)s1 | 3.1%
26 | CCc1nc2sc(C(c3ccc(F)cc3)N3CCCC3)c(O)n2n1 (centres undefined) | -0.93%
27 | COc1cc(Nc2nc(NCc3cccnc3)nc3c2ncn3-c2ccsc2)cc(OC)c1OC | 0.91%
28 | COc1cccc(C2=CC(c3cccc(OC)c3)n3ncnc3N2)c1 (centres undefined) | 39.1% (active)
29 | Fc1ccc(Nc2nc(NCc3ccccc3)c3ccccc3n2)cc1 | 42% (active)
30 | COc1ccc(Cl)cc1Nc1ncnc2c1c(-c1ccccc1)cn2-c1ccc(C)cc1 | -0.75%
31 | CCN1/C(=C/c2ccc3cc(C)ccc3[n+]2CC)Sc2ccc(OC)cc21 | 83.3% (active)
32 | COCCNc1nc(-c2c[nH]c3ccccc23)cs1 | 0.65%
33 | COc1cccc2cc(C(=O)Nc3cccc4ccccc34)c(=N)oc12 | -5.43%
34 | Cc1cc2c(cc1C)NC(CC(=O)Nc1cccc([N+](=O)[O-])c1)C(=O)N2 (centres undefined) | -4.87%
35 | Cc1ncn(-c2ccc(Nc3ncc(-c4cnn(C)c4)c(-c4cnn(C)c4)n3)cc2)n1 | -5.05%
36 | OCCNc1ncnc2c1cnn2-c1ccccc1 | -28.4%
37 | CCCNC1=C(c2ccc(OC)cc2)C(=O)c2ccccc21 | -14.6%
38 | COc1ccccc1N1CCN(S(=O)(=O)c2ccc(F)c(C(=O)Nc3ccc(C(C)C)cc3)c2)CC1 | -4.13%
39 | c1cc(-c2ccc(OC3CCNCC3)cc2)cs1 | -27.5%
40 | Cc1ccc(OCc2nn3c(Cn4cnc5ccccc54)nnc3s2)cc1 | 32.3% (active)
41 | COc1cccc2cc(-c3nc(-c4ccc(C)cc4C)cs3)c(=O)oc12 | 1.78%
42 | CC1CCCC/C1=N/NC(=O)CNc1ccc(Cl)cc1Br (centres undefined) | 3.05%
43 | O=[N+]([O-])c1ccc2c(c1)nc1ccccn12 | -11.7%
44 | COc1ccc(C(=O)/C=C/Nc2ccccn2)cc1 | 53.5% (active)
45 | CC(=O)Nc1sc(C)c(C)c1-c1nc2ccccc2s1 | -2.29%
46 | Cc1ccc(-c2ncn(-c3ccc(Nc4nccc(-c5cc(F)cc(N6CCOCC6)c5)n4)cc3)n2)nc1 | 8.1%
47 | COc1ccc2c(c1)CC(C(=O)Nc1ccc(-c3cn[nH]c3)cc1OCc1ccccc1)CO2 (centres undefined) | -15.1%
48 | CC(C)[C@@H](Cn1nnc2ccccc21)NC(=O)c1ccc(N2CCCCS2(=O)=O)cc1 | -3.11%

Row | SMILES | inhibition
49 | CNC(=O)c1ccccc1Nc1cc(NC(=O)C2(c3ccccc3)CC2)ncc1C(F)(F)F | -1.5%
50 | COC(=O)C1=C(C)NC2=C(C(=O)CC(c3ccccc3)C2)C1c1ccc(C)cc1 (centres undefined) | 2.81%
51 | CCOc1cccc(NC(=O)c2ccc(F)c(S(=O)(=O)N(CC)c3cccc(C)c3)c2)c1 | -0.19%
52 | Cc1cc(C)nc(/N=C(/NC(=O)c2ccc(F)cc2)Nc2ccc(F)cc2F)n1 | 2.84%
53 | NC(=O)c1c(NC(=O)c2cc(=O)c3ccccc3o2)sc2c1CCCCC2 | 32.9% (active)
54 | COc1cccc(/C=N/NC(=O)C(=O)Nc2cccc3ccccc23)c1O | 65.7% (active)
55 | Cc1cc(NC(=O)c2cccn(OCc3ccc(F)cc3)c2=O)no1 | -2.96%
56 | COC(=O)C1=C(C)NC(=O)/C1=C\c1cccc(OCc2ccccc2)c1 | -0.2%
57 | COc1ccc(Cl)cc1C(=O)N1CCN(c2cccc(Cl)c2)CC1 | 64% (active)
58 | Cc1ccc(N=C2NC(=O)C(Cc3ccccc3Cl)S2)cc1 (centres undefined) | 33.1% (active)
59 | Cn1nnc2c(N3CCN(CC(=O)Nc4ccccc4F)CC3)ncnc21 | 3.56%
60 | CCOC(=O)C1CCN(C(=O)/C(=C/c2ccco2)NC(=O)c2ccc(C)c(C)c2)CC1 | 3.59%
61 | COCCC(=O)NC(C)c1nnc2n1CCN(Cc1ccc(C)cc1)CC2 (centres undefined) | 10.5%
62 | COc1cccc(C(=O)NC(c2cccc([N+](=O)[O-])c2)c2cc(Cl)c3cccnc3c2O)c1 (centres undefined) | 7.94%
63 | O=C1c2ccccc2C(=O)N1c1cccc(Br)c1 | -1.81%
64 | COc1cc2nc(NCc3ccc4c(c3)OCO4)nc(N)c2cc1OC | 8.22%
65 | Cc1cccc(NC(=O)c2ccc(F)c(S(=O)(=O)N(C)C3CCCCC3)c2)c1 | -12.6%
66 | COc1ccc2oc(=O)c(-c3csc(NC(=O)c4ccccc4)n3)cc2c1 | 1.86%
67 | CCOc1cccc(/C=N/NC(=O)c2ccc(C)nc2)c1O | 18.1%
68 | COc1ccccc1N1CCN(C(=O)CSCc2ccccc2C)CC1 | -42.5%
69 | CC1=C(C#N)C(c2ccc(Cl)cc2Cl)C2=C(CC(c3ccccc3)CC2=O)N1 (centres undefined) | 11.3%
70 | COc1ccccc1N1CCN(CC(O)COc2ccc(C#N)cc2)CC1 (centres undefined) | 0.33%
71 | CS(=O)(=O)N(CC(O)Cn1c2ccccc2c2ccccc21)c1ccccc1I (centres undefined) | -12.3%
72 | CC(=O)Oc1ccc(/C=C2\N=C(c3ccccc3F)OC2=O)cc1 | -4.17%

Row | SMILES | inhibition
73 | CCOc1ccc(CN2CCN(Cc3ccc(OC)c(OCC)c3)CC2)cc1 | -0.01%
74 | CCN1CCN(C(=O)c2sc3nc(C)nc(N4CCN(c5ccccn5)CC4)c3c2C)CC1 | -1.03%
75 | Cc1ccc(S(=O)(=O)N(CC(=O)N2CCCC2)c2ccc(Cl)cc2C)cc1 | 2.4%
76 | O=C(Nc1cccc(O)c1)c1cccnc1 | 24.2%
77 | CCOc1ccc(/C=C(\C#N)c2nc3ccccc3c(=O)[nH]2)cc1OC | -0.7%
78 | O=C(COc1ccccc1)N1CCN(c2ccccc2F)CC1 | 0.47%
79 | CN(C)c1ccc(NC(=O)CSc2nc3cc4c(cc3cc2C#N)OCCO4)cc1 | 66.1% (active)
80 | Cc1ccc(-c2nc(CSCC(=O)NC3CCN(Cc4ccccc4)CC3)c(C)o2)cc1 | 33.9% (active)
81 | COCCCNC(=O)/C(C#N)=C/c1cc(C)n(-c2cccc3ccccc23)c1C | 47.1% (active)
82 | Cn1nc(CC(=O)Nc2ccc(F)c(F)c2)c2ccccc2c1=O | 46.9% (active)
83 | O=C(NCc1cccc(C(F)(F)F)c1)c1csc(Nc2nccc3ccccc23)n1 | -0.98%
84 | COc1ccc(-c2cnn3c(N4CCOCC4)ccnc23)c(OC)c1 | -6.8%
85 | COc1ccc(Cn2c(NCCO)nc3c2c(=O)n(C)c(=O)n3C)cc1 | 40.8% (active)
86 | COc1cc(Nc2nccn3c(-c4cccc(NC(C)=O)c4)cnc23)cc(OC)c1OC | 51.5% (active)
87 | Cc1cc(C)nc(/N=C(\N)Nc2ccc(Br)cc2)n1 | 1.37% and -0.43%
88 | COc1ccc2nc(/C(C#N)=C\c3ccc(N4CCOCC4)cc3)[nH]c2c1 | -25.6%
89 | O=C1c2ccccc2OCCN1Cc1ccc(F)cc1 | -3.96%
90 | O=C(Nc1ccc(F)cc1)c1cc(-c2ccncc2)nc2ccccc12 | -1.35%
91 | O=C(N/N=C\c1cccc([N+](=O)[O-])c1)c1ccccc1I | -11.5%
92 | CCOc1ccccc1OCC(=O)Nc1ccc(C(=O)O)cc1 | 4.66%
93 | Cc1ccc(NC(=O)C(=O)NCCC2CCCCN2S(=O)(=O)c2ccc(C)cc2)cc1 (centres undefined) | 17.1%
94 | COC(=O)COc1ccc(/C=C2/NC(=O)N(c3ccccc3)C2=O)cc1OC | 11.3%
